# Sampled rows, rich in hits. Any-hit rate of the full collection: about 21%.
# Pf growth 96h – P. falciparum growth inhibition at 96 hours | P. falciparum luciferase reporter growth, 96 h | Potency, µM (titrated, usually from 28.7 µM), without a hit: at the top dose activity change, negative = inhibition, hits mostly inhibitors | hit rate 6.9% among 320,000 | AID 504834; also: potency is read from the fitted curve at half-maximal effect; % is scaled to controls: 0 for no effect and ±100 for the full control effect
#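 Infected RBCs, 2% Hct / 0.05% parasitemia final; luciferase-reporter P. falciparum; cpd 96 h, 37 C, 5% CO2; luciferase detection reagent; luminescence.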
# NS1 function inh – influenza NS1 inhibition | Potency, µM (highest dose often 46.1 µM), for the others: at the highest dose activity, positive = more growth | hit rate 0.4% among 270,000; calls by dose curve; also: potency is read from the fitted curve at half-maximal effect; actives are rising curves; nearly all actives have a fitted effect of over 50% in size
#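 S. cerevisiae expressing influenza A NS1, grown in glucose, washed, then diluted 1:100 into pH 6.0 -URA galactose medium with 23 nl compound. Growth recovery read as OD600; NS1-free strain serves as control.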
# Shiga toxin inh – blocks Shiga toxin action in Vero cells; inhibition, % at 38.7 µM; hit rate 9.2% among 290,000; Vero cells, Shiga toxin protein synthesis inhibition reporter; in the data active = inhibition mostly above about 28%, no sharp cut-off; inactive = mostly below about 43%; also: 0% is about no effect
# Cycloheximide cs – counter-screen for Shiga toxin inhibitors: cycloheximide protein synthesis inhibition. cell reporter, cycloheximide protein synthesis inhibition counterscreen. max response, %. hit rate 12% among 300,000. AID 2314; in the data active = max response mostly above about 13%, no sharp cut-off; inactive = mostly below about 14%; also: read at 38.3 µM for the half of the compounds with a filed dose; 0% is about no effect
# Sm TGR inh – inhibitors of Schistosoma mansoni thioredoxin glutathione reductase. Q962Y6. purified TGR, DTNB reduction, TNB absorbance 405 nm. Potency, µM (highest dose often 114 µM), for inactives: top-dose activity change, negative = inhibition, most hits filed as inhibitors. hit rate 3% among 360,000. AID 485364; also: potency is read from the fitted curve at half-maximal effect; % is scaled to controls: 0 for no effect and ±100 for the full control effect; nearly all actives have a fitted effect of over 60% in size
#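 First, TGR (20 nM dispensed) and NADPH were mixed with compound. Second, a 15 min room-temperature incubation followed. Third, further NADPH and then DTNB were added to start the reaction. Finally, TNB absorbance was monitored kinetically.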
# Pf growth 48h – P. falciparum growth inhibition at 48 hours (one generation); P. falciparum luciferase growth in erythrocytes, 48 h; Potency, µM (series often up to 28.7 µM), for the others: at the highest dose activity change, negative = inhibition, usual class: inhibitors; hit rate 5.9% among 310,000; AID 504832; also: potency is read from the fitted curve at half-maximal effect; % is scaled to controls: 0 for no effect and ±100 for the full control effect
#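 Here the parasites carry a stable luciferase gene and grow inside erythrocytes in Albumax-based RPMI medium with compound for one erythrocytic cycle. Activity is scored as loss of luminescent signal.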
# Starred values were filed as active, the others as inactive; ? = inconclusive; . = no result given; [ ] = dose if it differs, or a comment. Unless noted, calls follow the shape of the dose curve; as a rule, active = well fitted curve in the direction sought with a large enough effect; inconclusive = small, poorly fitted or top-dose-only effect, or another doubt; inactive = no such curve, though single readings can be large; an effect the other way counts as inactive or inconclusive.
SMILES,Pf growth 96h,NS1 function inh,Shiga toxin inh,Cycloheximide cs,Sm TGR inh,Pf growth 48h
COc1ccc(CN2CCN(Cc3c[nH]c4ccccc34)CC2CCO)cc1C (centres undefined),?,?,-4.5,-0.9,-0.3%,?
Cc1ccc(Cl)cc1N1CCN(S(=O)(=O)c2cn(C)c(C)n2)CC1,.,.,.,.,-1.1%,.
CCN(CC)CCCNC(=O)Cc1csc2nc(-c3ccc(Cl)cc3)cn12,.,.,.,.,-4.8%,.
Cc1ccc(S(=O)(=O)N2CCOCC2)cc1C(=O)OCC(=O)NC1CCCC(C)C1C (centres undefined),?,.,.,.,14.8%,?
COc1cc(/C=N/NC(=O)c2ccc(O)cc2)ccc1OCC(=O)Nc1cccc([N+](=O)[O-])c1,10.4µM*,-3.7%,11.0,6.9,-15.1%,22.5%
C[N+]12CCC(CC1)[C@@H](OC(=O)C(O)(c1ccccc1)c1ccccc1)C2,-12.9%[12.8 µM],.,.,.,.,-2.8%[12.8 µM]
O=c1c2ccccc2nc2ccc(N3CCOCC3)nn12,?,4.5%,51.8*,28.5*,5.5%,102.4%
CC(=O)Nc1ccc(NC(=O)C2CCCN2S(=O)(=O)c2ccc3c(c2)CCCC(=O)N3)cc1 (centres undefined),.,.,.,.,-16.1%,.
O=C(Nc1ccccc1)c1ccc(NCc2ccco2)c(S(=O)(=O)N2CCOCC2)c1,23.1%,?,15.8,10.0*,31.6µM*,?
N/C(=N\OC(=O)c1cccc(Cl)c1)c1ccccn1,-89.0%,-53.2%,45.9,42.1*,-1.1%,-13.5%
CC(=O)c1ccc(-c2ccc(C(=O)N3CCN(c4ccc(F)cc4)CC3)o2)cc1,11.7µM*,.,19.0,20.6*,-17.6%,-11.2%
CCc1ccccc1N1CC(c2nc3ccccc3n2Cc2cccc(C)c2)CC1=O (centres undefined),.,.,.,.,-1.2%,.
C=CCn1cnc2c(c1=O)c1nc3ccccc3nc1n2/N=C/c1cc(OC)c(OC)c(OC)c1,5.86µM*,5.8%,-20.7,-1.1,0.0%,3.7µM*
O=C(CSc1nnc(NC(=O)c2ccc(F)cc2F)s1)NC1CCCC1,71.9%,0.9%,27.6,22.1*,52.6%,73.0%
O=[N+]([O-])c1ccc(CN2CCC(Cc3ccccc3)CC2)cc1,?,-12.5%,-5.6,-1.6,14.3%,?
COc1cc(CCC(=O)OCC(=O)Nc2c(C)cc(C)cc2C)cc(OC)c1OC,37.7%,-7.5%,-7.0,-1.7,-6.2%,-2.8%
Cc1cccc2sc(NC(=O)CCNS(=O)(=O)c3cccs3)nc12,-18.5%,-5.5%,-5.9,0.9,7.0%,-22.9%
Cc1ccc(NC(=O)c2cc3ccccc3o2)cc1S(=O)(=O)N(C)C,.,10.1%,78.5,53.8*,-13.0%,187.6%
Cc1cccc2cc(CN(Cc3ccco3)C(=O)Nc3cccc(C#N)c3)c(Cl)nc12,13.1µM*,25.7%,4.6,-2.0,23.6%,9.28µM*
O=C(NCc1csc(-c2cccs2)n1)c1ccccc1,104.6%,-8.4%,38.2*,32.3*,-27.1%,49.9%
Cc1nnc(SCC(=O)NC2CCCC2)n1C(C)C,1.5%,6.3%,-37.9,20.3*,-5.1%,18.5%
O=C(c1ccc(Br)o1)N1CCN(c2ccc(F)cc2)CC1,.,-12.0%,-7.5,-2.4,0.3%,-21.5%
CCCCC(=O)NC(=S)Nc1cccc(Cl)c1N1CCCCC1,?,-0.9%,-15.0,-2.3,-5.9%,?
O=C(Nc1nnc(SCC(=O)N2CCOCC2)s1)c1ccccc1,97.8%,21.1%,12.6,21.5*,-3.6%,67.7%
COc1ccc(CCNC(=O)Cn2c(=O)[nH]c3ccsc3c2=O)cc1OC,6.0%,.,-11.7,-4.6,2.1%,11.7µM*
SMILES,Pf growth 96h,NS1 function inh,Shiga toxin inh,Cycloheximide cs,Sm TGR inh,Pf growth 48h
Cc1cccc(NC(=O)CN2C(=O)N/C(=C/c3ccc(C)s3)C2=O)c1,0.0%,-1.0%,39.5,1.3,-17.2%,18.1%
COCCn1nnnc1C(c1ccccc1)N1CCN(C(=O)c2ccco2)CC1 (centres undefined),-1.4%,-0.9%,-4.8,4.6,-1.7%,-0.4%
C=CCn1cnc2c(c1=O)c1nc3ccccc3nc1n2/N=C/c1ccccn1,1.85µM*,-31.4%,13.8,-2.7,0.0%,-4.0%
COc1cccc(N/N=C/c2cccc(Br)c2O)c1,49.1%,3.8%,88.3*,29.6*,35.5µM*,96.7%
Cc1ccc(NC(=O)CSc2nccn2C)cc1F,?,-5.5%,-14.3,9.0,-8.6%,-0.8%
COc1cc2c(cc1OC)CN(C(=O)c1ccc(OC)c(S(=O)(=O)N3CCOCC3)c1)CC2,.,-12.3%,38.2,23.8*,5.4%,?

# Bioassay records deposited in PubChem by National Center for Advancing Translational Sciences (NCATS).
